Assay [1] can be described thus: antimalarial activity against Dd2 strain (AID 2302;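 active = growth inhibition above 50% at the single 2 µM test dose, taken to imply half-maximal potency below 2 µM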;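 also: 0% = DMSO untreated growth and 100% = chloroquine plus artemisinin killed control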). Conditions: P. falciparum Dd2 in RBCs, LDH growth readout, 72 h; at 2 µM; active compounds read high.
Assay [2] can be described thus: HepG2 cytotoxicity, primary screen, cytotoxicity control for P. falciparum antimalarial project, cell-based, ATP luminescence (AID 2303;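 active = inhibition above 50%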;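 also: 0% = DMSO wells and 100% = digitonin-killed cells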). Conditions: HepG2 viability, 24-48 h, at 10 µM, active compounds read high.
Assay [3] addresses L-lactate dehydrogenase (Plasmodium falciparum (isolate CDC / Honduras)) (UniProt Q27743). Kind of assay: PfLDH activity inhibition – cell lysate, 3D7 strain, counter-screen for P. falciparum growth inhibition project (AID 2304).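 Also: 0% = vehicle and 100% = reference inhibitor.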 Conditions: P. falciparum 3D7 crude extract, LDH APAD/NBT absorbance; at 2 µM; active compounds read high.
Assay [4] is described as follows: inhibition of 3D7 malaria parasite growth – strain 3D7 (AID 2306).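 Also: 0% = DMSO wells and 100% = chloroquine plus artemisinin control wells.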 Conditions: P. falciparum 3D7 erythrocytic growth, LDH absorbance, 72 h; at 2 µM; active compounds read high.
Assay [5] concerns the target Calcium-dependent protein kinase 1 (Plasmodium falciparum (isolate 3D7)) (UniProt P62344). The assay is described as follows: PfCDPK1 kinase inhibitors, biochemical, TCAMS library (AID 1159585; cut-off not given, nearly all actives have IC50 up to about 0.98 µM;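 also: inhibitors leave more ATP so luminescence rises with inhibition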). Conditions: recombinant PfCDPK1, Kinase-Glo ATP depletion luminescence. A general note: Kinase-Glo measures the ATP left after a reaction by luminescence.
For assay [6], the target named is Plasmodium falciparum protein kinase 6 (PK6, PF3D7_1337100) (UniProt Q8IDW1). The assay is described as follows: PfPK6 kinase inhibitors, biochemical, TCAMS library (AID 1159586). Conditions: recombinant PfPK6, Kinase-Glo ATP depletion luminescence.
Plasmodium falciparum protein kinase 6 (PK6, PF3D7_1337100), sequence (Q8IDW1 1-305): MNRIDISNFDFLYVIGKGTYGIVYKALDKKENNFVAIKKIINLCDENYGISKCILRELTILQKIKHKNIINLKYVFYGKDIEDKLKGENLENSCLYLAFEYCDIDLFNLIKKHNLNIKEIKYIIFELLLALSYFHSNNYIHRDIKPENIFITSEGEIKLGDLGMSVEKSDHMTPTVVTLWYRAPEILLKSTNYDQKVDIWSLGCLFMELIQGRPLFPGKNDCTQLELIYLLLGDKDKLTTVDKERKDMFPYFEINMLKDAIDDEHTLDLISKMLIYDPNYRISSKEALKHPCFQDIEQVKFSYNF
For assay [7], the target named is Protein kinase 7 (PK7), Plasmodium falciparum 3D7 (PF3D7_0213400) (UniProt Q7YTF7). Kind of assay: inhibition of Plasmodium PK7 catalytic activity – biochemical, TCAMS antimalarial set, Kinase-Glo luminescence (AID 1159587). Conditions: recombinant PfPK7, Kinase-Glo ATP depletion luminescence.
Protein kinase 7 (PK7), Plasmodium falciparum 3D7 (PF3D7_0213400), sequence (Q7YTF7 1-343): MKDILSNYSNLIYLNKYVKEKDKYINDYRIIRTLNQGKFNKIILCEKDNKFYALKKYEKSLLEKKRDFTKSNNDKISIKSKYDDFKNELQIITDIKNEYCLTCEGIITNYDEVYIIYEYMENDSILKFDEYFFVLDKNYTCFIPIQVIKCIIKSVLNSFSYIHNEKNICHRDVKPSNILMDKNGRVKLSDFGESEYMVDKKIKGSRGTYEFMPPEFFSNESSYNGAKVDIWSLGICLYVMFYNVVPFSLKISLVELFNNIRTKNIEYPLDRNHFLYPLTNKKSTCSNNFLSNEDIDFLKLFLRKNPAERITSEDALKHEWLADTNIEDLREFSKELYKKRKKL
Assay [8] concerns the target Calcium-dependent protein kinase 4 (Plasmodium falciparum (isolate 3D7)) (UniProt Q8IBS5). The assay is described as follows: PfCDPK4 kinase inhibitors, biochemical, TCAMS library (AID 1159588; cut-off not given, nearly all actives have IC50 up to about 0.91 µM). Conditions: recombinant PfCDPK4, Kinase-Glo ATP depletion luminescence.

Values without a mark were called inactive. For part of these data: Potency and affinity values are given separately. The source made the active and inactive calls. Unless noted, no rule for the calls is given here.

As a reminder, the inhibition is the drop in the measured response relative to a control, in per cent.

L-lactate dehydrogenase (Plasmodium falciparum (isolate CDC / Honduras)), sequence (Q27743 whole entry, looked up): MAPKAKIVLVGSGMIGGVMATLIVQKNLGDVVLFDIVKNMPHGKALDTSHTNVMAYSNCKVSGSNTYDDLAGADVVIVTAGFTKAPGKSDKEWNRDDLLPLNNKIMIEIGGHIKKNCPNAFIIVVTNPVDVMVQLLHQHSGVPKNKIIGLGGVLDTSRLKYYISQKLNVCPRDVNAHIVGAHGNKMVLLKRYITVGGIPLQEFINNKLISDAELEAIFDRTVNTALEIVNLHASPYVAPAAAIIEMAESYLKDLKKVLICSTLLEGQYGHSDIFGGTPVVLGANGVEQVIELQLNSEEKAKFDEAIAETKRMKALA
Calcium-dependent protein kinase 4 (Plasmodium falciparum (isolate 3D7)), sequence (Q8IBS5 whole entry, looked up): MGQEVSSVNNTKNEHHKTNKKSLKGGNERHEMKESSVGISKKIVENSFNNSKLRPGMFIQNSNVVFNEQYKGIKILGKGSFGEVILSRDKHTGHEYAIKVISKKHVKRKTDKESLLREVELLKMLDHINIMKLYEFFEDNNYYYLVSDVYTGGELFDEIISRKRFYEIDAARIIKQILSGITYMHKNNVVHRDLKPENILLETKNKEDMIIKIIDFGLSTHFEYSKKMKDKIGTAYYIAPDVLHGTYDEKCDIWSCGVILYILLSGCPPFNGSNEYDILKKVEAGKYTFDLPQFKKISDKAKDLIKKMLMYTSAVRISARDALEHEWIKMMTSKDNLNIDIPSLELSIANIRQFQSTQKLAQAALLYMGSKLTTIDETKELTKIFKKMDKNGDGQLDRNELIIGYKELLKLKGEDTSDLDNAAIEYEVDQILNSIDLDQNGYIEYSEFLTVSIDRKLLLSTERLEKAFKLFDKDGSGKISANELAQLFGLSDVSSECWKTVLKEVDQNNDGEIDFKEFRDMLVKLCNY
Calcium-dependent protein kinase 1 (Plasmodium falciparum (isolate 3D7)), sequence (P62344 whole entry, looked up): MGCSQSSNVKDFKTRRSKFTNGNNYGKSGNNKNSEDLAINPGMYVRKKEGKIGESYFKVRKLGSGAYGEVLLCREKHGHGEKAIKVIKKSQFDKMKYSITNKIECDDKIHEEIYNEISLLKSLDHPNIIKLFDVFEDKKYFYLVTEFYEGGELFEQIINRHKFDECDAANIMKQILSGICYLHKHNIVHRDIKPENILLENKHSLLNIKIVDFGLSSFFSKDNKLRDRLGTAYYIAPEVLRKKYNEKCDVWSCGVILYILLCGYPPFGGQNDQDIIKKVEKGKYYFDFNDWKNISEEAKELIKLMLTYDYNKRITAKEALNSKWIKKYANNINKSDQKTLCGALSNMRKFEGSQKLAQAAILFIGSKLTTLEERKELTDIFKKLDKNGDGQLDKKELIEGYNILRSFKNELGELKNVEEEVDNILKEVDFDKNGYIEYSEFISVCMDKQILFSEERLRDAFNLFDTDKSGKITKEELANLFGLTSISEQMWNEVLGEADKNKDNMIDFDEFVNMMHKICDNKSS

Consider `N#Cc1ccc2c(c1)CN(CCC1CCC(NC(=O)c3cc4cnccc4[nH]3)CC1)CC2` (stereo not drawn), for which the growth inhibition is 28% in assay [1] and 97% (active) in assay [4]. The inhibition was 13% in assay [2] and -2% in assay [3]. For the same molecule, the outcome in assay [5], in assay [6], in assay [7] and in assay [8] was inactive.
In the case of `COc1ccc2nccc([C@@H](O)CN3CCC(NC(=O)C(c4cc5ccccc5o4)N4CCN(Cc5ccccc5)CC4)CC3)c2c1` (stereo partly drawn), the growth inhibition in assay [1] was 75% (active); in assay [4] it was 91% (active). In addition, the inhibition in assay [2] is 30%; in assay [3] it was -5%. In addition, the outcome in assay [5], in assay [6], in assay [7] and in assay [8] was inactive.
On to `CCCc1cccc(C)c1OCCCON1C(N)=NC(N)=NC1(C)C`, for which the growth inhibition in assay [1] was 96% (active); in assay [4], 95% (active). In addition, the inhibition is 57% (active) in assay [2] and -2% in assay [3]. In addition, the result in assay [5], in assay [6], in assay [7] and in assay [8] was inactive.
`O=C(NC1CCN(CCC[C@]2(c3ccc(Cl)c(Cl)c3)CCCN(C(=O)c3ccccc3)C2)CC1)c1ccc(Cl)cc1`: the growth inhibition is 4% in assay [1] and 95% (active) in assay [4]. The inhibition in assay [2] was 56% (active); in assay [3], -1%. Further, the result in assay [5], in assay [6], in assay [7] and in assay [8] was inactive.
For `CCN(CC)CCN(Cc1ccc(-c2ccc(C(F)(F)F)cc2)cc1)C(=O)Cn1c(CCc2ccc(F)cc2)nc(=O)c2sccc21`, the growth inhibition in assay [1] was 90% (active); in assay [4], 99% (active). In addition, the values for the inhibition in assay [2] and in assay [3] were 100% (active) and -3%, respectively. Besides, the outcome in assay [5], in assay [6], in assay [7] and in assay [8] was inactive.
With `CC(C)C[C@H](NC(=O)c1cc2ccccc2s1)C(=O)N[C@H]1CCN(Cc2ccc(OCCN3CCNCC3)c3ccccc23)C1`, the growth inhibition in assay [1] was 96% (active); in assay [4] it was 101% (active). Moreover, the inhibition in assay [2] is 43%; in assay [3], 3%. Moreover, the outcome in assay [5], in assay [6], in assay [7] and in assay [8] was inactive.
Regarding `CNCCNCc1ccc(-c2ccc(-c3nc4ccccc4[nH]3)s2)cc1`, the growth inhibition was 15% in assay [1] and 99% (active) in assay [4]. The inhibition was 11% in assay [2] and 5% in assay [3]. Also, the result in assay [5], in assay [6], in assay [7] and in assay [8] was inactive.
For `O=C(NC1CCCCN(Cc2ccccc2O)C1)c1ccc(-c2ccccc2)cc1` (stereo not drawn), the growth inhibition in assay [1] is 61% (active); in assay [4], 97% (active). Besides, the inhibition was 21% in assay [2] and -3% in assay [3]. The outcome in assay [5], in assay [6], in assay [7] and in assay [8] was inactive.
As to `CC(C)C[C@H](NC(=O)[C@H](Cc1ccccc1)NC(=O)CCN1C(=O)COc2ccc(C(=O)O)cc21)C(=O)NC(CC1CCCCC1)C(O)CC(=O)NCCCn1ccnc1` (stereo partly drawn), the growth inhibition in assay [1] is -4%; in assay [4], 99% (active). For the same molecule, the inhibition is -3% in assay [2] and -8% in assay [3]. The outcome in assay [5], in assay [6], in assay [7] and in assay [8] was inactive.
With `CC(=O)Oc1ccc(C(=O)Oc2ccccc2C#CC#N)cc1OC(C)=O`, the growth inhibition in assay [1] is 61% (active); in assay [4], 93% (active). The results for the inhibition in assay [2] and in assay [3] were 23% and -1%, respectively. Besides, the result in assay [5], in assay [6], in assay [7] and in assay [8] was inactive.
`CCNc1cc(C(=O)N[C@@H](Cc2ccccc2)[C@H](O)CNC2(CCC(C)C)CC2)cc(N2CCCCS2(=O)=O)c1`: the growth inhibition was 52% (active) in assay [1] and 90% (active) in assay [4]. The inhibition is 6% in assay [2] and 2% in assay [3]. Moreover, the result in assay [5], in assay [6], in assay [7] and in assay [8] was inactive.
Take `CC(=O)Nc1ccc(CN2CCc3ccc(NS(=O)(=O)c4cccc(OCc5ccc(Cl)cc5)c4)cc3CC2)s1`: the figures for the growth inhibition in assay [1] and in assay [4] were 7% and 93% (active), respectively. In addition, the inhibition is 23% in assay [2] and -3% in assay [3]. Further, the result in assay [5], in assay [6], in assay [7] and in assay [8] was inactive.
Consider `CCn1c2ccccc2c2cc(Cc3cnc(N)nc3N)ccc21`, for which the growth inhibition in assay [1] is -2%; in assay [4], 94% (active). Also, the inhibition was 28% in assay [2] and 5% in assay [3]. Besides, the outcome in assay [5], in assay [6], in assay [7] and in assay [8] was inactive.
Take `O=C(Cn1c(CCc2cccc(F)c2F)nc(=O)c2ccccc21)N(Cc1ccc(-c2ccc(C(F)(F)F)cc2)cc1)C1CCN(C2CCOCC2)CC1`: the growth inhibition is 76% (active) in assay [1] and 101% (active) in assay [4]. Besides, the inhibition was 97% (active) in assay [2] and -2% in assay [3]. The outcome in assay [5], in assay [6], in assay [7] and in assay [8] was inactive.
For `FC(F)(F)c1ccc2nc(-c3ccc(-c4ccc(CNCCN5CCNCC5)cc4)cc3)[nH]c2c1`, the growth inhibition in assay [1] is 74% (active); in assay [4] it was 92% (active). Further, the inhibition was 13% in assay [2] and -4% in assay [3]. Also, the outcome in assay [5], in assay [6], in assay [7] and in assay [8] was inactive.
In the case of `COc1cc(CCON2C(N)=NC(N)=NC2(C)C)cc(OC)c1OC`, the results for the growth inhibition in assay [1] and in assay [4] were 95% (active) and 93% (active), respectively. In addition, the inhibition in assay [2] is 59% (active); in assay [3], -1%. The result in assay [5], in assay [6], in assay [7] and in assay [8] was inactive.
For the molecule `CN(CCCCN)Cc1ccc(-c2ccc(Cl)cc2)cc1`, the growth inhibition in assay [1] is 20%; in assay [4] it was 97% (active). Moreover, the inhibition in assay [2] is 96% (active); in assay [3], 3%. Besides, the result in assay [5], in assay [6], in assay [7] and in assay [8] was inactive.
Regarding `COc1ccc(C2CCN(CCCCNC(=O)c3ccc(NC(=O)c4ccc(Cl)cc4)cc3)CC2)c(C)c1`, the results for the growth inhibition in assay [1] and in assay [4] were 35% and 98% (active), respectively. The inhibition was 22% in assay [2] and 2% in assay [3]. The outcome in assay [5], in assay [6], in assay [7] and in assay [8] was inactive.
For the molecule `CC(C)(C)n1nnnc1C(c1cccnc1)N(Cc1ccccc1)Cc1ccc(Cl)cc1` (stereo not drawn), the growth inhibition is 17% in assay [1] and 96% (active) in assay [4]. Also, the inhibition in assay [2] was 0%; in assay [3], -1%. In addition, the result in assay [5], in assay [6], in assay [7] and in assay [8] was inactive.
For the molecule `COc1ccccc1C1CCN(C2CCC(NC(=O)c3cc(-c4ccc(Cl)cc4)cs3)CC2)CC1` (stereo not drawn), the growth inhibition in assay [1] is 100% (active); in assay [4] it was 101% (active). For the same molecule, the values for the inhibition in assay [2] and in assay [3] were 61% (active) and -1%, respectively. Besides, the outcome in assay [5], in assay [6], in assay [7] and in assay [8] was inactive.
With `Cc1cc(NCCC(=O)Nc2ccccc2)nc(NCCc2ccccc2)n1`, the values for the growth inhibition in assay [1] and in assay [4] were 8% and 99% (active), respectively. Moreover, the inhibition in assay [2] was -8%; in assay [3], -3%. The outcome in assay [5], in assay [6], in assay [7] and in assay [8] was inactive.

The record behind these values is PubChem BioAssay.
